# Test results: PubChem BioAssay
# Inconclusive results are not listed. The source made the active and inactive calls. Rule as the data show it, unless noted: active = response above about 15%; inactive = the rest.
# Columns and labels:
# [1] = yeast TOR pathway RPL19A-GFP modulators, primary screen, cell-based, S. cerevisiae, multiplex flow cytometry (AID 1862; in the data active = percent of DMSO control GFP below about 86%;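 also: lower values mimic rapamycin by blocking the RPL19A rise seen in DMSO cells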); details: S. cerevisiae RPL19A-GFP strain, flow cytometry fluorescence, 3 h; at 10 µM; stronger effect = lower value
# [2] = modulators of MEP2-GFP levels in yeast, primary screen, S. cerevisiae, multiplex flow cytometry (AID 1867;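 active = GFP response, as percent of the DMSO control, above the screen-wide mean plus 3 SD, about 139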;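 also: median GFP channel fluorescence of barcode-gated MEP2-GFP cells measured by flow cytometry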); details: S. cerevisiae MEP2-GFP strain, 3 h, at 10 µM, stronger effect = higher value, 100% means same as DMSO wells
# [3] = modulators of CIT2-GFP expression in yeast, primary screen, S. cerevisiae, GFP fusion, multiplex flow cytometry (AID 1870;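 active = percent response above a set limit, the screen-wide mean plus 3 SD, cut at about 130% in these data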;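 also: barcoded CIT2-GFP strain pooled with four other GFP strains with rapamycin as positive control; median GFP fluorescence per well over plate mean of DMSO wells so 100% = DMSO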); details: 3 h, at 10 µM, stronger effect = higher value
# [4] = modulators of LAP4-GFP expression in yeast, primary screen, S. cerevisiae, multiplex flow cytometry (AID 1873;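 active = GFP signal, as percent of the solvent control, above the screen mean plus 3 SD, about 149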); details: 3 h, at 10 µM, stronger effect = higher value
# [5] = modulators of AGP1-GFP expression in yeast TOR pathway, primary screen, cell-based, multiplex flow cytometry, S. cerevisiae (AID 1887;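 active = GFP signal above the screen-wide mean plus 3 SD, that is over about 124.5% of the solvent control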;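 also: AGP1-GFP fusion strain of S. cerevisiae within a five-strain barcoded multiplex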); details: 3 h, at 10 µM, stronger effect = higher value
# [6] = inhibitors of CD8+ T cell-vesicle binding, pilot screen, LFA-1/ICAM-1 modulator project, MLPCN validation set, flow cytometry (AID 2523;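 active = response below a set limit, under 55% cells CD8-positive and vesicle-bound, and CD8 cells' 90th-percentile brightness under 279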;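 as to vesicle binding response: mean PE anti-B7-1 fluorescence of CD8+ cells relative to row control; 100% = QL9-loaded vesicles with DMSO vehicle in the same plate row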); details: 2C mouse CD8+ T cells, at 7 µM, stronger effect = lower value; double positive events: measured here: CD8+/vesicle+ event percentage
# [7] = biological target: Integrin beta-1 (Homo sapiens) + Integrin alpha-4 (Homo sapiens) (UniProt P13612+P05556); assay: inhibition of HUTS-21 binding to VLA-4, pilot screen, VLA-4 allosteric modulator project, U937 cells, HUTS-21 mAb, flow cytometry, validation set (AID 2674;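 active = inhibition above 50%, about 3 SD of the validation set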;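 also: antibody binding induced by the VLA-4 ligand LDV present at three times its Kd; 0% = LDV ligand with antibody and no compound and 100% = antibody without LDV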); details: HUTS-21 LIBS mAb binding, at 6.7 µM, stronger effect = higher value, binding induced by LDV ligand
# [8] = superoxide lowering in aged yeast cells, pilot screen, validation compound set (AID 2706;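 active = superoxide response below 65% of plate, a cut near 3 SD across the whole screen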;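 also: yeast exposed to compound for one week at 30 degrees C before staining; 100% = mean of all compound wells on the same plate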); details: S. cerevisiae aging, superoxide DHE fluorescence; at 10 µM; stronger effect = lower value
# [9] = biological target: Beta-adrenergic receptor kinase 1 (Homo sapiens) (UniProt P25098); assay: GRK2 binders displacing RNA aptamer, biochemical, validation, human GRK2, bead flow cytometry (AID 488806;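 active = aptamer binding inhibition above 30%, about 3 SD of noise from non-fluorescent compounds; inactive = inhibition at or below 30%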); details: bead-bound GRK2, FAM-aptamer displacement, at 10 µM, stronger effect = higher value
# [10] = biological target: Beta-2 adrenergic receptor (Homo sapiens) (UniProt P07550); assay: beta2AR agonists driving receptor internalization, pilot screen, cell-based, FAP fluorogen, flow cytometry, validation set (AID 504459;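 active = percent response above 42, roughly 3 SD of non-fluorescent test compounds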;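 also: agonist-driven loss of surface beta2AR via internalization measured by FAP dye flow cytometry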); details: Am2.2-beta2AR cells, FAP surface receptor flow cytometry; at 10 µM; stronger effect = higher value
# [11] = biological target: AP-2 complex subunit beta (Homo sapiens) (UniProt P63010); assay: inhibitors of arrestin peptide binding to AP2, pilot screen, biochemical, validation set, GST-AP2 beads, flow cytometry (AID 504541;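 active = inhibition above 54%, about 3 SD of non-fluorescent compounds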;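 also: AP2 carries R879A mutation and is captured from E. coli lysate; bead-bound FITC arrestin peptide fluorescence measuring arrestin peptide binding to AP2; 0% = DMSO wells and 100% = excess unlabeled arrestin peptide control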); details: FITC arrestin peptide, at 10 µM, stronger effect = higher value, AP2 beta2 appendage fragment, R879A mutant
# [12] = yeast V-ATPase proton transport modulators, S. cerevisiae, pHLuorin, HTS validation (AID 504600);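 also: plate controls were DMSO for no effect and reference compound for full effect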; details: S. cerevisiae pHLuorin cytosolic pH, at 10 µM, stronger effect = higher value
# [13] = tested on: anti-desmoglein-3 scFv antibody binding to human DSG3; assay: inhibitors of anti-DSG3 scFv binding to DSG3, pilot screen, biochemical, validation compound set, bead-based, flow cytometry (AID 588368;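 active = binding below the plate cutoff, the plate median minus 3 SD, with a reading above zero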;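 also: signal is the median channel fluorescence of bead-bound GFP antibody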); details: Protein G beads, DSG3-Fc, scFv-GFP binding, at 10 µM, stronger effect = lower value
# [14] = inhibitors of fungal efflux pumps CDR1, CDR2, MDR1, pilot screen, validation compound set, multiplex, phenotypic (AID 588506;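 active = efflux inhibition above 0.42, the validation set average plus 4 SD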;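 also: Nile Red retained in cells so higher fluorescence means more efflux inhibition; 0 = negative control wells and 1 = enniatin B 25 µM full block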); details: S. cerevisiae pump-expressing triplex, Nile Red efflux flow cytometry; at 10 µM; stronger effect = higher value; the pumps come from Candida albicans
# [15] = biological target: ATP-binding cassette sub-family B member 6 (Homo sapiens) (UniProt Q9NP58); assay: ABCB6 transporter inhibitors, pilot screen, K562-ABCB6 cells, flow cytometry, validation set (AID 588550;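 active = inhibition above the screen-wide mean plus 3 SD, about 51%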;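 also: 0% = DMSO wells and 100% = benzethonium chloride 70 µM positive control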); details: K562-ABCB6 porphyrin accumulation, 1 h, at 10 µM, stronger effect = higher value
# [16] = promoters of myeloid differentiation in arrested cells, primary screen, cell-based, GFP/MAC1 double positive, flow cytometry, validation set (AID 588685;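 active = differentiation response of at least 50%, scaled between solvent and reference control, from cells with both markers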;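 also: compound exposure lasts four days before antibody staining and flow analysis; 0% = DMSO wells and 100% = 5 µM fulvestrant positive control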); details: ER-HoxA9 marrow cells, stronger effect = higher value, normalized: vehicle 0, fulvestrant 100
# Chain of Integrin beta-1 (Homo sapiens) + Integrin alpha-4 (Homo sapiens) (P05556 whole entry, looked up): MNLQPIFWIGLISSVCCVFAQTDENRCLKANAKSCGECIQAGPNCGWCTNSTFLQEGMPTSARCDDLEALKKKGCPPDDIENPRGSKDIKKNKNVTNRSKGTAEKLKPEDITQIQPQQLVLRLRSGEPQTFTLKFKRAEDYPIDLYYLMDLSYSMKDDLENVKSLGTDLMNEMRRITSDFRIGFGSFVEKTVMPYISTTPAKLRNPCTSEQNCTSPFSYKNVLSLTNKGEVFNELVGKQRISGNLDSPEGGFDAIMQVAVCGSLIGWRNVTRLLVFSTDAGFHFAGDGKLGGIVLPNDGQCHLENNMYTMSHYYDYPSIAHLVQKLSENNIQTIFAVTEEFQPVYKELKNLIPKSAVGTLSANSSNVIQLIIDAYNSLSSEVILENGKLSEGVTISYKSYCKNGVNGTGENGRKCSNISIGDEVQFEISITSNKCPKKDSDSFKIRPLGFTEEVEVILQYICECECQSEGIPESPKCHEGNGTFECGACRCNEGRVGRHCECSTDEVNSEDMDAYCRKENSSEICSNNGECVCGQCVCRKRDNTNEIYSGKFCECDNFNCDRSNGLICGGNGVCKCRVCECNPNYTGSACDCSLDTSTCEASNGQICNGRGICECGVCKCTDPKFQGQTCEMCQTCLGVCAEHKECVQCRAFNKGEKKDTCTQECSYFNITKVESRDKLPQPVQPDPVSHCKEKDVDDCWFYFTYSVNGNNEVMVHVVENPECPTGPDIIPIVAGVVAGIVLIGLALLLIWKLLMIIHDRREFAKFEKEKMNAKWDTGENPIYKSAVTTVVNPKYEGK
# Chain of Integrin beta-1 (Homo sapiens) + Integrin alpha-4 (Homo sapiens) (P13612 whole entry, looked up): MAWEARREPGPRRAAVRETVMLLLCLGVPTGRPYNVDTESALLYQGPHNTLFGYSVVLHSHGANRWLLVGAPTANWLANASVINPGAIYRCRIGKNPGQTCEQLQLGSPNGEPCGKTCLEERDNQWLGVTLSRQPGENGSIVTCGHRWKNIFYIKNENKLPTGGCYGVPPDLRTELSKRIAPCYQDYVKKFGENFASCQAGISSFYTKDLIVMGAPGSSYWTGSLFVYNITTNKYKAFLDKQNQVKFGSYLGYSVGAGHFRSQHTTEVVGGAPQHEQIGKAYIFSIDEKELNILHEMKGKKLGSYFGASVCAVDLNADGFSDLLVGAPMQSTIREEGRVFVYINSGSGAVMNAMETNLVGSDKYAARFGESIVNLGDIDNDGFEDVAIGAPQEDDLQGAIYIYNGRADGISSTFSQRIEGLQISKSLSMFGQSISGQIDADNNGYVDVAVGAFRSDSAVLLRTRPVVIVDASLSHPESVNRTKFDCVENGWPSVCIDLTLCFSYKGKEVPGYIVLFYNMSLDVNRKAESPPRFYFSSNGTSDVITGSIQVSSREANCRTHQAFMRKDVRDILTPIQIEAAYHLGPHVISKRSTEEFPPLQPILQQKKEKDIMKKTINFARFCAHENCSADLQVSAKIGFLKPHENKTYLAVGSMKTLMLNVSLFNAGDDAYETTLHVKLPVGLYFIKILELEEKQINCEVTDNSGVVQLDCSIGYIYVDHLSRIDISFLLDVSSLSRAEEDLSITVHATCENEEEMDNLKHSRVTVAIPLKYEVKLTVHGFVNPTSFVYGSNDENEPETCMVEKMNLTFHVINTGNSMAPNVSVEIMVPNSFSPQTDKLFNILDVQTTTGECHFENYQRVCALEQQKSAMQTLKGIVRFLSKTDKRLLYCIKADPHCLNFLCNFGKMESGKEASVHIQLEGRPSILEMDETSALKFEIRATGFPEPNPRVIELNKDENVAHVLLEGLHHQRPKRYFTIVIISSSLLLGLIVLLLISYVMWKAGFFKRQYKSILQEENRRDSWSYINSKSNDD
# Chain of Beta-2 adrenergic receptor (Homo sapiens) (P07550 whole entry, looked up): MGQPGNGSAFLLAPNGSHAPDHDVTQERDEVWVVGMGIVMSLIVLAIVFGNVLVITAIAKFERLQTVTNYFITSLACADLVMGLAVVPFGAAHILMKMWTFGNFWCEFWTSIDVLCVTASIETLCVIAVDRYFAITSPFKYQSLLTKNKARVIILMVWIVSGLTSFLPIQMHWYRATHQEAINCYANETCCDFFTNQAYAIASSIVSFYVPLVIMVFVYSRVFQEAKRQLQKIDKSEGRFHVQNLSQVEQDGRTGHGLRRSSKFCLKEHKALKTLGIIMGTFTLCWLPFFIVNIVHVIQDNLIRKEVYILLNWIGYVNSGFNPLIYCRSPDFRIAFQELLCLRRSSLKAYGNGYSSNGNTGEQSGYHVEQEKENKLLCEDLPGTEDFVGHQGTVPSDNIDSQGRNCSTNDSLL
# Chain of ATP-binding cassette sub-family B member 6 (Homo sapiens) (Q9NP58 whole entry, looked up): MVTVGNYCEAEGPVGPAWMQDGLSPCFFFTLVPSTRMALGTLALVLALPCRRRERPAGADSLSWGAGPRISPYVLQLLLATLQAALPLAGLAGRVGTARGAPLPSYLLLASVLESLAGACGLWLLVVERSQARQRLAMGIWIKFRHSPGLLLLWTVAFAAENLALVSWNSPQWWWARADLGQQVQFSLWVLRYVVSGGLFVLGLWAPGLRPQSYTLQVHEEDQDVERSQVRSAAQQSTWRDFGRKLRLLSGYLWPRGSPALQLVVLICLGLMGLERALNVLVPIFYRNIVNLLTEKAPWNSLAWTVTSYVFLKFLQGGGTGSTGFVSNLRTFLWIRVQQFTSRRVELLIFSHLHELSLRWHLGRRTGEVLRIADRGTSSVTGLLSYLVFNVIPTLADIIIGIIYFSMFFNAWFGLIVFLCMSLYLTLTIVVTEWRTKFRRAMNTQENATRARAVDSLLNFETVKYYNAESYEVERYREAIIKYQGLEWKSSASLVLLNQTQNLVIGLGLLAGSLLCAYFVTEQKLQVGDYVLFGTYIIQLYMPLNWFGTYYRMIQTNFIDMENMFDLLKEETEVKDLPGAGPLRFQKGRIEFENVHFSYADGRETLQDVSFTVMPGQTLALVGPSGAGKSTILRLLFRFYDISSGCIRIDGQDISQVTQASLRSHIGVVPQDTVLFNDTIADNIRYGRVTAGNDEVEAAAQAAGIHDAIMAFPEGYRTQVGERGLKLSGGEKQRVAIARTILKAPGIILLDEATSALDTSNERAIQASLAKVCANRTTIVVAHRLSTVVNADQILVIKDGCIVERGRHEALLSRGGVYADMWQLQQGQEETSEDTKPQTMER
# Chain of Beta-adrenergic receptor kinase 1 (Homo sapiens) (P25098 whole entry, looked up): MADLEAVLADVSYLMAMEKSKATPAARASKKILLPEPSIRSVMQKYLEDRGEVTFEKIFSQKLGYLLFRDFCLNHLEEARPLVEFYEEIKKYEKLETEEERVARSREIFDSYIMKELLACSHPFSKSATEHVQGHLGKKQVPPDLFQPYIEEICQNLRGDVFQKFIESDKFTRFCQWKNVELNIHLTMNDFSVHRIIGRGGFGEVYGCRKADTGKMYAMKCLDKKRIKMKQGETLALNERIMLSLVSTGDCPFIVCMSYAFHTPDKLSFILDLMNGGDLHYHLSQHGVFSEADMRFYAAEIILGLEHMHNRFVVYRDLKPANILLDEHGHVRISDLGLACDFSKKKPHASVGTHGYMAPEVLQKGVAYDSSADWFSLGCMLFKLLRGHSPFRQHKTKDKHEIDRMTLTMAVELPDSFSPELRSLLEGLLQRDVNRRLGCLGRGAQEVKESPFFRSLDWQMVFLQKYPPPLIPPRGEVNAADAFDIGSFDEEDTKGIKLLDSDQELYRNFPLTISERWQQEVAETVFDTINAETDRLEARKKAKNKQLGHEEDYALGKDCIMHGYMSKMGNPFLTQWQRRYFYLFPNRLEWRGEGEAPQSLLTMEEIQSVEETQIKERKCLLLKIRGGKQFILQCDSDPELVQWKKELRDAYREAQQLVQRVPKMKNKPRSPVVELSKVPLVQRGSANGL
# Chain of AP-2 complex subunit beta (Homo sapiens) (P63010 whole entry, looked up, the tested form may be a part, one chain of several): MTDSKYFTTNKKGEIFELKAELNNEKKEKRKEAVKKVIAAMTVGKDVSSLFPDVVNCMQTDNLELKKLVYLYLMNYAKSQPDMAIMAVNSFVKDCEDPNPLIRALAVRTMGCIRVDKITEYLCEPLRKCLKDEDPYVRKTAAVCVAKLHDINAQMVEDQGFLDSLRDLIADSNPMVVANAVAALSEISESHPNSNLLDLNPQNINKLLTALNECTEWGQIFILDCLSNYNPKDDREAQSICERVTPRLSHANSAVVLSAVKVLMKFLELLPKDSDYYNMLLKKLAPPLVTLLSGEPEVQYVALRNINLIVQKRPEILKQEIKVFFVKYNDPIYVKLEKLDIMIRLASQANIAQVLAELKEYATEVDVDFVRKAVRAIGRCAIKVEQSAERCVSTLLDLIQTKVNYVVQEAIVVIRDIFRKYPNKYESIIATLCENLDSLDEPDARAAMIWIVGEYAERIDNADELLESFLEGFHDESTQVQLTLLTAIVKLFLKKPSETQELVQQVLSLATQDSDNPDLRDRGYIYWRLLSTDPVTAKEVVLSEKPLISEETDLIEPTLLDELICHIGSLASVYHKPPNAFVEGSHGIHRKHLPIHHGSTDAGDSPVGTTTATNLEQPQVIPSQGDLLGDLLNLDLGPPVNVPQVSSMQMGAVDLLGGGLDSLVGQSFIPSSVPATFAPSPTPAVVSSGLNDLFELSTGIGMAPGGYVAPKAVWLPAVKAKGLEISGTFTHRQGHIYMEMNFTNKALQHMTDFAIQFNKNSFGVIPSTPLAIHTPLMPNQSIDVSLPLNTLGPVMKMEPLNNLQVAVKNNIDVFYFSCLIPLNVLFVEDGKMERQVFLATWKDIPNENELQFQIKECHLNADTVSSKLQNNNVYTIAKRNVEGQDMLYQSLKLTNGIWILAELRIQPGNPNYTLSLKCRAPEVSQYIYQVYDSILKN
Compound,percent of DMSO control GFP [1],GFP response vs DMSO [2],percent response of DMSO control [3],GFP response vs DMSO [4],"GFP response, % of DMSO [5]",double positive events [6] [%],vesicle binding response [6],inhibition [7],superoxide response (% of plate) [8],aptamer binding inhibition [9],response [10],inhibition [11],response [12],binding (% of control) [13],efflux inhibition (fraction of control) [14],inhibition [15],differentiation response [16]
CCC(C)NCCOCCOc1ccc(Cl)cc1Br (stereo not given),103% (inactive),102% (inactive),102% (inactive),100% (inactive),103% (inactive),61.4,142% (inactive),0.25% (inactive),98% (inactive),-7% (inactive),-3.72% (inactive),57.1% (active),-10.6% (inactive),95.8% (inactive),-0.16 (inactive),-14% (inactive),-4.57% (inactive)
CC1=NS(=O)(=O)c2cc(Cl)ccc2N1,98.8% (inactive),105% (inactive),93.1% (inactive),84.1% (inactive),97% (inactive),63.9,964% (inactive),-3.57% (inactive),104% (inactive),3% (inactive),-5.04% (inactive),14.6% (inactive),-1.96% (inactive),101% (inactive),-0.1 (inactive),4% (inactive),34.5% (inactive)
COc1ccc(-c2cc(C(=O)N3CCOCC3)c3cc(C)ccc3n2)cc1,91.1% (inactive),102% (inactive),101% (inactive),110% (inactive),107% (inactive),73.1,206% (inactive),-8.78% (inactive),92% (inactive),1% (inactive),-16.3% (inactive),9.71% (inactive),-6.37% (inactive),104% (inactive),-0.09 (inactive),7% (inactive),9.79% (inactive)
O=C(Nc1ccc(C(=O)NC2CCCCC2)cc1)c1cccnc1,99.5% (inactive),101% (inactive),107% (inactive),119% (inactive),105% (inactive),57.6,232% (inactive),-0.43% (inactive),113% (inactive),1% (inactive),-3.04% (inactive),-15.9% (inactive),1.36% (inactive),95.1% (inactive),-0.17 (inactive),13% (inactive),-4% (inactive)
O=C(CSCc1ccccc1)NCCCN1CCOCC1,97.9% (inactive),106% (inactive),104% (inactive),98% (inactive),107% (inactive),62.4,197% (inactive),12.3% (inactive),114% (inactive),3% (inactive),-1.38% (inactive),-9.56% (inactive),3.45% (inactive),102% (inactive),0.17 (inactive),15% (inactive),-14.8% (inactive)
COc1ccc(C(=O)COc2ccc(F)cc2)c(O)c1,106% (inactive),98.3% (inactive),106% (inactive),96% (inactive),97.6% (inactive),60.6,253% (inactive),-7.72% (inactive),86.7% (inactive),1% (inactive),-9.67% (inactive),1.75% (inactive),2.77% (inactive),94.5% (inactive),-0.04 (inactive),1% (inactive),1.22% (inactive)
COc1cc(C2C(C(C)=O)=C(O)C(=O)N2c2ccc(C)cc2)ccc1O (stereo not given),100% (inactive),104% (inactive),100% (inactive),97.3% (inactive),97.5% (inactive),57.9,75.1% (inactive),-16% (inactive),107% (inactive),3% (inactive),-1.25% (inactive),51.5% (inactive),-8.34% (inactive),95.1% (inactive),-0.17 (inactive),-2% (inactive),17.8% (inactive)
Cc1ccccc1C(=O)Oc1ccc(Sc2ccc(O)cc2)cc1,103% (inactive),99.3% (inactive),100% (inactive),113% (inactive),100% (inactive),62.4,255% (inactive),0.58% (inactive),94.1% (inactive),0% (inactive),-4.72% (inactive),-5.67% (inactive),1.54% (inactive),97.6% (inactive),0.02 (inactive),-7% (inactive),-1.71% (inactive)
c1ccc(-c2ccc(C(c3ccccc3)n3ccnc3)cc2)cc1 (stereo not given),99.8% (inactive),104% (inactive),101% (inactive),115% (inactive),111% (inactive),66.2,187% (inactive),8.25% (inactive),209% (inactive),7% (inactive),0.23% (inactive),-14.1% (inactive),15.5% (active),101% (inactive),-0.04 (inactive),0% (inactive),-2.03% (inactive)
CCC(=O)c1ccc(OCc2ccc(C(=O)OC)cc2)cc1,104% (inactive),104% (inactive),106% (inactive),112% (inactive),98.6% (inactive),54.8,127% (inactive),4.27% (inactive),90.3% (inactive),-1% (inactive),4.9% (inactive),10.4% (inactive),23.8% (active),96.4% (inactive),-0.045 (inactive),10% (inactive),-23.6% (inactive)
